Inconclusive results are not listed. Activity calls are given as the source filed them. Unless noted, calls follow the shape of the dose curve; as a rule, active = well fitted curve in either direction with a large enough effect (not every such curve was filed as active); inconclusive = small, poorly fitted or top-dose-only effect, or another doubt; inactive = flat fitted curve, though single readings scatter.
What was measured:
[1] = AP1 Signaling Pathway (AID 357);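 also: ME-180 reporter cells stimulated with EGF at its EC50 level; % is scaled to controls: 0 for no effect and ±100 for the full control effect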
Procedure, shortened: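 Beta-lactamase reporter under AP-1 response element, ME-180 background. Stimulus: EC50 EGF. Compound exposure 5 h, 37 °C. Detection: CCF4, 2.5 h RT, 460/530 nm. Values: AC50 from titration.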

[2] = target: Cytochrome P450 1A2 (Homo sapiens) (UniProt P05177); assay: p450-cyp1a2 (AID 410; calls by dose curve; also: potency is read from the fitted curve at half-maximal effect;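 as to activity change, negative = inhibition: -100% = full effect of reference inhibitor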)
Procedure, shortened: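 Inhibition was calculated relative to 57 uM furafylline (full inhibition). The reaction used human CYP1A2 at 20nM with Luciferin-ME at its Km, 100uM, driven by an NADPH-regenerating system for 60 min at room temperature.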

[3] = NFAT Signaling Pathway (AID 444); conditions: Jurkat NFAT-bla M1, carbachol, beta-lactamase ratio, 5 h; at 17.2 µM (top of the series) unless noted;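 also: carbachol stimulus at about its EC50 of 1 µM final; % is scaled to controls: 0 for no effect and ±100 for the full control effect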
Procedure, shortened: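 Jurkat cells with NFAT-driven β-lactamase reporter and co-expressed M1 receptor, stimulated with carbachol (final 1 uM, ~EC50), compound titration, 5 h at 37 °C. CCF4 loaded 1 h at RT; 460/530 nm ratio gave %activity and AC50.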

[4] = Stat Signaling Pathway (AID 446);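 also: ME-180 cervical cancer cells given 40 pM IL-6 alongside compound; SIE-controlled beta-lactamase reporter measured as 460/530 nm FRET emission ratio; % is scaled to controls: 0 for no effect and ±100 for the full control effect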
Procedure, shortened: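 Screening format detects activators and inhibitors alike: ME-180 SIE-bla cells stimulated at 40 pM IL-6 for 5 hrs with compound, then dual-emission beta-lactamase read at 405 nm excitation.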

[5] = target: Mitogen-activated protein kinase 10 (Mus musculus) (UniProt Q61831); assay: JNK3 AlphaScreen Assay (AID 530);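 also: kinase came from lysate of stimulated human HepG2 cells; signal reports phosphorylation of biotinylated GST-cJun 1-79 at Ser73 with 10 µM ATP; % is scaled to controls: 0 for no effect and ±100 for the full control effect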
Procedure, shortened: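 qHTS format: compounds tested as titrations against IL-1beta/TNF-alpha-activated HepG2 lysate JNK3 with biotin-GST-cJun substrate and 10 uM ATP at room temperature. Loss of anti-phospho-cJun AlphaScreen signal indicates inhibition.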

[6] = target: 3',5'-cyclic-AMP phosphodiesterase 4B (Homo sapiens) (UniProt Q07343); assay: qHTS Assay for Inhibitors of PDE-IV (AID 607; active = well fitted activation curve with a large enough effect in the main read-out, with a control signal flat, not every such curve was filed as active; also: % of control where 0% means no effect)
Procedure, shortened: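 The readout is membrane depolarisation from a cAMP-sensing CNG channel, detected with a potential dye at ex 535/em 590. Cells were HEK293-derived (endogenous PDE-IV) at 1000 cells/well, titrated up to 22.9 uM final.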

[7] = qHTS Assay for Lipid Storage Modulators (AID 1519; calls by dose curve); conditions: Drosophila S3 cells, BODIPY lipid droplet/cell ratio, laser cytometry, cells loaded with oleic acid
Procedure, shortened: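 Cells seeded at 5,000 per well were treated with compounds over a concentration series and loaded with oleic acid (400 uM, as added). Lipid droplet fluorescence (488 nm excitation, 500-530 nm channel) was read by laser-scanning cytometry and normalized to 20 uM Triacsin C.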

[8] = target: Ubiquitin carboxyl-terminal hydrolase 1 (Homo sapiens) (UniProt O94782); assay: Inhibitors of USP1/UAF1: Pilot qHTS (AID 504865; active = well fitted curve in the direction sought with a large enough effect; an effect the other way counts as inactive or inconclusive;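 also: rhodamine fluorescence freed from ubiquitin-rhodamine substrate followed over time; top concentration of the series differs between compounds; % is scaled to controls: 0 for no effect and ±100 for the full control effect; nearly all actives have a fitted effect of over 35% in size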)
Procedure, shortened: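 Enzyme-free wells gave the negative control, while test wells held 1nM USP1/UAF1 preincubated with compound for 15 min at room temperature. Ub-Rho at 150nM final started the reaction, and fluorescence at 480/540 nm was recorded kinetically.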

[9] = target: ATP-dependent 6-phosphofructokinase (Trypanosoma brucei brucei) (UniProt O15648); assay: qHTS Assay to Find Inhibitors of T. brucei phosphofructokinase: hit validation (AID 492961; active = well fitted curve in the direction sought with a large enough effect; an effect the other way counts as inactive or inconclusive; also: % is scaled to controls: 0 for no effect and ±100 for the full control effect)
Procedure, shortened: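 Luminescence from ADP-Glo reports ADP generated as T. brucei PFK (1.25 nM) phosphorylates 0.5 mM fructose-6-phosphate using 0.1 mM ATP. Reactions ran 45 min at room temperature, pH 8.0.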

[10] = qHTS profiling for inhibitors of Plasmodium falciparum proliferation (AID 504749; active = well fitted curve in the direction sought with a large enough effect; an effect the other way counts as inactive or inconclusive;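 also: 0% = DMSO vehicle and full inhibition = artemisinin control; nearly all actives have a fitted effect of over 60% in size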); conditions: P. falciparum in erythrocytes, SYBR Green DNA, 72 h, at 12.8 µM (top of the series)
Procedure, shortened: (§1)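 Readout was DNA-dye fluorescence from lysed cultures, ex 485/em 535 nm. Parasitized red cells had grown 72 h with compound; data scaled between 0.29 uM artemisinin and DMSO wells and corrected using vehicle-only plates.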

C2A = assay: as above; conditions: P. falciparum in erythrocytes, SYBR Green DNA, 72 h; series mostly up to 12.8 µM
Procedure, shortened: as §1

CP191 = assay: as above; conditions: P. falciparum in erythrocytes, SYBR Green DNA, 72 h; series mostly up to 12.8 µM
Procedure, shortened: as §1

CP217 = assay: as above; conditions: P. falciparum in erythrocytes, SYBR Green DNA, 72 h; series mostly up to 12.8 µM
Procedure, shortened: as §1

CP250 = assay: as above; conditions: P. falciparum in erythrocytes, SYBR Green DNA, 72 h; series mostly up to 12.8 µM
Procedure, shortened: as §1

CP256 = assay: as above; conditions: P. falciparum in erythrocytes, SYBR Green DNA, 72 h; series mostly up to 12.8 µM
Procedure, shortened: as §1

FAB9 = assay: as above; conditions: P. falciparum in erythrocytes, SYBR Green DNA, 72 h; series mostly up to 12.8 µM
Procedure, shortened: as §1

JCK = assay: as above; conditions: P. falciparum in erythrocytes, SYBR Green DNA, 72 h; series mostly up to 12.8 µM
Procedure, shortened: as §1

SC27B = assay: as above; conditions: P. falciparum in erythrocytes, SYBR Green DNA, 72 h; series mostly up to 12.8 µM
Procedure, shortened: as §1

[11] = target: Glucocorticoid receptor (Homo sapiens) (UniProt P04150); assay: GR-GFP Redistribution (AID 450;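 active = compounds whose dose series gives a full or clear partial fitted curve of increased nuclear translocation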; also: potency is read from the fitted curve at half-maximal effect); conditions: U2OS GR-GFP nuclear translocation, laser cytometry, 2 h
[12] = target: Glucocorticoid receptor (Homo sapiens) (UniProt P04150); assay: GR-EFC Redistribution (AID 451; calls by dose curve; also: potency is read from the fitted curve at half-maximal effect); conditions: CHO-K1 GR-EFC translocation, beta-gal luminescence, 2 h
Procedure, shortened: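 CHO-K1 cells expressing nuclear EA and GR-ED fragments of b-gal; compounds titrated up to 46 uM final, 2 h at 37 C. GR nuclear translocation read as complemented b-gal luminescence after 1 h RT detection.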

[13] = measured here: cell count channel max response
[14] = measured here: lipid channel max response

Chain of Cytochrome P450 1A2 (Homo sapiens) (P05177 whole entry, looked up): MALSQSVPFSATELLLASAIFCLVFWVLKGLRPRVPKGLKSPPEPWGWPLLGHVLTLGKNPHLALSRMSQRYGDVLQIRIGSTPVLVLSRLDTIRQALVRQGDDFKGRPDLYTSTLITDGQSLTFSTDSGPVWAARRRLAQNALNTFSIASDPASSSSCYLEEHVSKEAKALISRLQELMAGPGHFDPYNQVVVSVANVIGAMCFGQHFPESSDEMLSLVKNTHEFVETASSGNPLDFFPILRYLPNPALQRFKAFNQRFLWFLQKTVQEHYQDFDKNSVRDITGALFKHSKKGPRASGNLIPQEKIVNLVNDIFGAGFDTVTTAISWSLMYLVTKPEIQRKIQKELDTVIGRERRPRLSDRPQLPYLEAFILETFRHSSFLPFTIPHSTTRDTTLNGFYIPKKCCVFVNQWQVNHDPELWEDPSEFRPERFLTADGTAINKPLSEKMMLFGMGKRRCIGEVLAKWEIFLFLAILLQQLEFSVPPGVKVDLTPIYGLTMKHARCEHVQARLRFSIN
Chain of Ubiquitin carboxyl-terminal hydrolase 1 (Homo sapiens) (O94782 whole entry, looked up): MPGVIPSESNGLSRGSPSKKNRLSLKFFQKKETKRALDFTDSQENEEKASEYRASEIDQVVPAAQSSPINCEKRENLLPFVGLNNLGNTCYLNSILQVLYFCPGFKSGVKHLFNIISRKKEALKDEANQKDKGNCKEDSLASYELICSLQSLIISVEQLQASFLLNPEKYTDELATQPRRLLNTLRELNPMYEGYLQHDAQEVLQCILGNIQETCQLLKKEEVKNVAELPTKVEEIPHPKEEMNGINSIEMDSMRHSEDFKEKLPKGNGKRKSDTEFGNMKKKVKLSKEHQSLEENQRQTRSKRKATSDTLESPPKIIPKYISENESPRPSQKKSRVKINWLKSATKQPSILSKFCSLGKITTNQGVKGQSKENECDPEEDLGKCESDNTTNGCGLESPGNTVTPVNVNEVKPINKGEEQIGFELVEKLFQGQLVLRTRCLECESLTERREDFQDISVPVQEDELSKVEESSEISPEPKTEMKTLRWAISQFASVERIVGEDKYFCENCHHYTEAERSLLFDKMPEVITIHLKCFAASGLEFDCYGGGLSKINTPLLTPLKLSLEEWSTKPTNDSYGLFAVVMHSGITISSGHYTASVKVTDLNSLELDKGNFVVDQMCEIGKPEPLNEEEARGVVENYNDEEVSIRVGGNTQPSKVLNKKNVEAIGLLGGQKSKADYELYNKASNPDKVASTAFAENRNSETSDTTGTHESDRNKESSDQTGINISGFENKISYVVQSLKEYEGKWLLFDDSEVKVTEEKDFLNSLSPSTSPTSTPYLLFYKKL
Chain of ATP-dependent 6-phosphofructokinase (Trypanosoma brucei brucei) (O15648 whole entry, looked up): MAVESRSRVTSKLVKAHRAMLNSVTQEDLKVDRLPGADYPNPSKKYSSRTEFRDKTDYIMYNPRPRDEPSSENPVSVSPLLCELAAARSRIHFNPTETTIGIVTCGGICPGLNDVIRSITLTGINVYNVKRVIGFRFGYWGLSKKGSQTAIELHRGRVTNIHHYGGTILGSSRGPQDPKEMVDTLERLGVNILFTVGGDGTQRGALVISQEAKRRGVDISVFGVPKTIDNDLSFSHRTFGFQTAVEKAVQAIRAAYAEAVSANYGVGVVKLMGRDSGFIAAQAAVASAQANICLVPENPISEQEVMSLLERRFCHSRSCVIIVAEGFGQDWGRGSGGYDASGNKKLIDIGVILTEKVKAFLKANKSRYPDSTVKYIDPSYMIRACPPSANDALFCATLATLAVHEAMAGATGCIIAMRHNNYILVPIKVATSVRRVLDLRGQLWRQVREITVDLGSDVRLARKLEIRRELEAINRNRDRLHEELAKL
Chain of 3',5'-cyclic-AMP phosphodiesterase 4B (Homo sapiens) (Q07343 whole entry, looked up): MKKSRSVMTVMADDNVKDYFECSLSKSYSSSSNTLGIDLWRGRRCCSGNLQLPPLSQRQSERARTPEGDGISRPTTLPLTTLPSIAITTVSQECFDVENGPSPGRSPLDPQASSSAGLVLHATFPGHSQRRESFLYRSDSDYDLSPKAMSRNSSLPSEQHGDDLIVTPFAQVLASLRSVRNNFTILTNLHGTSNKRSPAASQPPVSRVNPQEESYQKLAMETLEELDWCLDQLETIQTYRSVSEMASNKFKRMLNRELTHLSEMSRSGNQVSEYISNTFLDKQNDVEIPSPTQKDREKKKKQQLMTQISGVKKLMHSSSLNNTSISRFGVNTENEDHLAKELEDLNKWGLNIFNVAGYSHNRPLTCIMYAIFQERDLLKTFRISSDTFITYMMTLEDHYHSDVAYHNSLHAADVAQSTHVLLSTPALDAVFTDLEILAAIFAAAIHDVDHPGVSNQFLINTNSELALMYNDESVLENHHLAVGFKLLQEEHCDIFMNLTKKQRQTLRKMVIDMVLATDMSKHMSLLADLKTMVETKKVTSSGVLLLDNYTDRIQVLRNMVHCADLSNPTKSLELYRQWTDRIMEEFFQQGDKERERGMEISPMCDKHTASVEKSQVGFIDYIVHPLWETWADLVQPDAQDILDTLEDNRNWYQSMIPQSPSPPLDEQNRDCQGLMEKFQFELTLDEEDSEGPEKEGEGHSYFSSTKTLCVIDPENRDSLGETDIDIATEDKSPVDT
Chain of Glucocorticoid receptor (Homo sapiens) (P04150 whole entry, looked up, the tested form may be a part): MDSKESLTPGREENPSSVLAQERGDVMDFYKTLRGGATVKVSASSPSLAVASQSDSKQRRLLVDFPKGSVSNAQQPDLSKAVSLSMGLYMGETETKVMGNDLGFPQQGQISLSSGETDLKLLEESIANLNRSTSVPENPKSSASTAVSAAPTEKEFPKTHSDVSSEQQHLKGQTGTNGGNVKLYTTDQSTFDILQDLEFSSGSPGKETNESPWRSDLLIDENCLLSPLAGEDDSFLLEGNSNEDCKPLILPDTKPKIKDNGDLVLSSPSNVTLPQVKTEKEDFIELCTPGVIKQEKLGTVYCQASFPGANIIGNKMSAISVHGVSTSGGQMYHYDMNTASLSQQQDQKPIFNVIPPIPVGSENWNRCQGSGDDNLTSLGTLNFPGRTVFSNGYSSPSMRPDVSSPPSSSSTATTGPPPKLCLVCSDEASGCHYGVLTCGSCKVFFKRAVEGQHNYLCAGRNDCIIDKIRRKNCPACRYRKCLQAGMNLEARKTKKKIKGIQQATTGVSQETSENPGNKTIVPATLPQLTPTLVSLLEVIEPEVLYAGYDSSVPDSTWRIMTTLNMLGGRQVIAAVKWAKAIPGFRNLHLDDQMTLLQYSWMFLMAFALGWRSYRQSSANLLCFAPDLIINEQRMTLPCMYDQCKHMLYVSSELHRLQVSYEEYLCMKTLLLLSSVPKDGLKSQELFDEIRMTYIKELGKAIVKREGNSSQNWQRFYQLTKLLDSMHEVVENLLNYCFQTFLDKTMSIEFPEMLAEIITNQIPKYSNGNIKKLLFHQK

CC[C@@H]1OC(=O)[C@H](C)[C@H](O[C@@H]2C[C@](C)(OC)[C@H](O)[C@H](C)O2)[C@H](C)[C@H](O[C@@H]2O[C@@H](C)C[C@@H](N(C)C)[C@@H]2O)[C@](C)(O)C[C@H](C)[C@@H]2N[C@H](COCCOC)O[C@H]([C@@H]2C)[C@]1(C)O
inactive: outcome [1] | Potency [2] | activity change, negative = inhibition [3] -16.7% | outcome [4] | Potency [5] | outcome [6] | activity change, negative = inhibition ([7]; at 25.7 µM (top of the series)) -3.92% | Potency [8]
-8.33%: max response [7, 13]
-9.89%: max response [7, 14]

CC[C@H](CO)NCCN[C@@H](CC)CO
4.79%: max response [7, 13]
inactive: outcome [1] | Potency [2] | activity change, negative = inhibition [3] -11.9% | outcome [4] | Potency [5] | activity change, negative = inhibition ([7]; at 25.7 µM (top of the series)) -0.966% | outcome [9] | Potency [8] | activity, negative = inhibition ([10]; parasite line A) -3.07% | activity, negative = inhibition ([10]; parasite line B) 5.7% | Potency (C2A) | Potency (CP191) | Potency (CP217) | Potency (CP250) | Potency (CP256) | Potency (FAB9) | Potency (JCK) | Potency (SC27B)
4.52%: max response [7, 14]

Cc1noc(C)c1-c1nc(Nc2ccncc2)c2ccccc2n1
-5.56%: max response [7, 13]
-10.6%: max response [7, 14]
inactive: outcome [1] | activity change, negative = inhibition [3] -11.9% [at 7.69 µM] | outcome [4] | Potency [11] > 46 µM | Potency [12] > 46 µM | Potency [5] | activity change, negative = inhibition ([7]; at 57.5 µM (top of the series)) -8.29%
active: Potency [2] 0.1 µM

CN(C)c1ccc(-c2nccc(NCc3ccccc3)n2)cc1
active: Potency [2] 1.26 µM
inactive: outcome [1] | activity change, negative = inhibition [3] -14.3% [at 7.69 µM] | outcome [4] | Potency [11] > 46 µM | Potency [12] > 46 µM | Potency [5] | activity change, negative = inhibition ([7]; at 57.5 µM (top of the series)) 2.02% | Potency [8]
-1.11%: max response [7, 14]
-4.09%: max response [7, 13]

CC(C)CC(=O)N[C@H](C(=O)N[C@H](C(=O)N[C@@H](CC(C)C)[C@H](O)CC(=O)N[C@@H](C)C(=O)N[C@@H](CC(C)C)[C@H](O)CC(=O)O)C(C)C)C(C)C
inactive: outcome [1] | Potency [2] | activity change, negative = inhibition [3] -1.98% | outcome [4] | Potency [5] | outcome [6] | activity change, negative = inhibition ([7]; at 25.7 µM (top of the series)) 1.03% | Potency [8]
8.75%: max response [7, 14]
20.1%: max response [7, 13]

C[C@@H]1Cc2ccccc2N1NC(=O)c1ccc(Cl)c(S(N)=O)c1 (some centres undefined)
8.03%: max response [7, 13]
7.13%: max response [7, 14]
inactive: outcome [1] | Potency [2] | activity change, negative = inhibition [3] 6.1% | outcome [4] | Potency [5] | outcome [6] | activity change, negative = inhibition ([7]; at 25.7 µM (top of the series)) -0.666% | outcome [9] | Potency [8] | activity, negative = inhibition ([10]; parasite line A) 15.9% | activity, negative = inhibition ([10]; parasite line B) 17.7% | Potency (C2A) | Potency (CP191) | Potency (CP217) | Potency (CP250) | Potency (CP256) | Potency (FAB9) | Potency (JCK) | Potency (SC27B)

NS(=O)(=O)c1cc2c(cc1C(F)(F)F)N[C@H](Cc1ccccc1)NS2(=O)=O
-8.69%: max response [7, 13]
active: Potency [2] 15.8 µM
-8.81%: max response [7, 14]
inactive: outcome [1] | activity change, negative = inhibition [3] 17.7% | outcome [4] | Potency [5] | activity change, negative = inhibition ([7]; at 25.7 µM (top of the series)) 1.42% | outcome [9] | activity, negative = inhibition ([10]; parasite line A) -1.91% | Potency (C2A) | Potency (CP191) | Potency (CP217) | Potency (CP250) | Potency (CP256) | Potency (FAB9) | Potency (JCK) | Potency (SC27B)

CNc1ncnc2c1ncn2[C@@H]1O[C@H](CO)[C@@H](O)[C@@H]1O
-24.1%: max response [7, 14]
inactive: outcome [1] | Potency [2] | activity change, negative = inhibition [3] -5.4% | outcome [4] | Potency [11] > 20.6 µM | Potency [12] > 20.6 µM | Potency [5] | outcome [6] | activity change, negative = inhibition ([7]; at 25.7 µM (top of the series)) -4.48% | Potency [8]
-18.6%: max response [7, 13]

COc1ccc2nccc(C(=O)O)c2c1
inactive: outcome [1] | Potency [2] | activity change, negative = inhibition [3] -15.8% | outcome [4] | Potency [11] > 20.6 µM | Potency [12] > 20.6 µM | Potency [5] | outcome [6] | activity change, negative = inhibition ([7]; at 25.7 µM (top of the series)) 2.98%
-9.32%: max response [7, 14]
-10.5%: max response [7, 13]

CN[C@]1(C)[C@H]2CC[C@@H](C2)C1(C)C
-14.5%: max response [7, 14]
-12.2%: max response [7, 13]
inactive: outcome [1] | Potency [2] | activity change, negative = inhibition [3] -19.7% | outcome [4] | Potency [11] > 20.6 µM | Potency [12] > 20.6 µM | Potency [5] | outcome [6] | activity change, negative = inhibition ([7]; at 25.7 µM (top of the series)) -3.7%

CC(C)(N=NC(C)(C)C(=N)N)C(=N)N
0.846%: max response [7, 14]
inactive: outcome [1] | Potency [2] | activity change, negative = inhibition [3] 3.21% [at 7.69 µM] | outcome [4] | Potency [11] > 46 µM | Potency [12] > 9.22 µM | Potency [5] | outcome [6] | activity change, negative = inhibition ([7]; at 57.5 µM (top of the series)) 6.18% | Potency [8]
-8.52%: max response [7, 13]

C[C@@H]1C(=O)O[C@@H]2C[C@]34[C@H]5C[C@@H](C(C)(C)C)[C@@]36[C@@H](OC(=O)[C@@H]6O)O[C@@]4(C(=O)O5)[C@@]12O
-6.41%: max response [7, 14]
inactive: outcome [1] | Potency [2] | activity change, negative = inhibition [3] 0.0686% | outcome [4] | Potency [11] > 20.6 µM | Potency [12] > 20.6 µM | Potency [5] | outcome [6] | activity change, negative = inhibition ([7]; at 25.7 µM (top of the series)) -0.102% | Potency [8]
-9.92%: max response [7, 13]

CC(=O)OCC(=O)[C@@]1(O)CC[C@@H]2[C@H]3CCC4=CC(=O)CC[C@]4(C)[C@]3(F)[C@@H](O)C[C@@]21C
inactive: outcome [1] | Potency [2] | activity change, negative = inhibition [3] -9.54% | outcome [4] | Potency [5] | outcome [6] | activity change, negative = inhibition ([7]; at 25.7 µM (top of the series)) 0.165% | Potency [8]
9.02%: max response [7, 14]
9.04%: max response [7, 13]

CO/N=C(\C(=O)N[C@@H]1C(=O)N2C(C(=O)O)=C(COC(N)=O)CS[C@@H]12)c1ccco1
inactive: outcome [1] | Potency [2] | activity change, negative = inhibition [3] 6.11% | outcome [4] | Potency [11] > 20.6 µM | Potency [12] > 20.6 µM | Potency [5] | activity change, negative = inhibition ([7]; at 25.7 µM (top of the series)) 1.43% | Potency [8]
-5.14%: max response [7, 13]
-2.21%: max response [7, 14]

Source: PubChem BioAssay (NCATS)
